Tb PYK inh: blocks Trypanosoma brucei pyruvate kinase; Q57TT1; TbPYK enzyme, Kinase-Glo Plus ATP luminescence, 45 min; Potency, µM (highest dose often 76.8 µM), for inactives: at the highest dose activity, negative = inhibition, actives largely listed as inhibitors; actives 0.12% (n = 410,000); AID 624173; also: potency is read from the fitted curve at half-maximal effect; nearly all actives have a fitted effect of over 50% in size
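ADP (130 uM final) triggers the TbPYK reaction after compound addition; incubation is 45 min at room temperature. Kinase-Glo Plus is then added and luminescence imaged. Normalized data are fitted to concentration-effect curves.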
FBPA Giardia inh: inhibitors of Giardia lamblia fructose-1,6-bisphosphate aldolase. A8B2U2. purified Giardia FBPA. Potency, µM (doses to about 59.6 µM), for the others: top-dose activity, negative = inhibition, usual class: inhibitors. actives 0.71% (n = 290,000). AID 2451; also: potency is read from the fitted curve at half-maximal effect; nearly all actives have a fitted effect of over 55% in size
Target sequence (A8B2U2 whole entry, looked up): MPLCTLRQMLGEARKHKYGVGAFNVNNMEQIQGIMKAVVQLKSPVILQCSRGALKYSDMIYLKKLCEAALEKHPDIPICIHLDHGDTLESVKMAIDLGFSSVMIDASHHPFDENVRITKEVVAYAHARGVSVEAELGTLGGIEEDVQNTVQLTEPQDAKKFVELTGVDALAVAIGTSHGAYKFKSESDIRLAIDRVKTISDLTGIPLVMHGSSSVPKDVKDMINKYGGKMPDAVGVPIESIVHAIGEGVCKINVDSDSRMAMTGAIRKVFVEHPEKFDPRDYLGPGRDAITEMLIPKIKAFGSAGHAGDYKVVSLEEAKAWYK
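Giardia FBPA (40 nM reagent) was preincubated 10 min at RT with compound (up to 57.5 uM final), then substrate plus GAPDH/TPI/NAD/arsenate coupling system with diaphorase/resazurin was added; resorufin fluorescence (525/598 nm) was read after 20 min.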
HCMV antiviral: human cytomegalovirus inhibition; HFF cells, HCMV-luciferase reporter, 72 h; hits give low values; activity change, negative = inhibition, % at 57.5 µM; actives 4.5% (n = 410,000); AID 1259415; in the data active = activity change below about -60%; inconclusive = no clear call, values can overlap the other calls; inactive = above about -39%
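Luciferase read-out from HCMV-luciferase-infected HFFs (MOI 1 PFU/cell) 72 h post infection at 37C; compounds added after 16 h cell attachment; activity normalized between buffer-only basal and Salinomycin (10uM) inhibitor controls.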
FMDV inh: foot and mouth disease virus antiviral activity; FMDV antiviral cell-based qHTS; Potency, µM (titrated, usually from 57.9 µM), for inactives: at the top dose activity change, negative = inhibition, hits mostly inhibitors; actives 1.2% (n = 410,000); AID 1159524; calls by dose curve; tested in HEK293T cells; also: read-out not given here; potency is read from the fitted curve at half-maximal effect; nearly all actives have a fitted effect of over 45% in size
Sm TGR block: blocks Schistosoma mansoni thioredoxin glutathione reductase; Q962Y6; purified TGR, DTNB reduction, TNB absorbance 405 nm; Potency, µM (doses to about 114 µM), inactives show top-dose activity change, negative = inhibition, hits mostly inhibitors; actives 3% (n = 360,000); AID 485364; also: potency is read from the fitted curve at half-maximal effect; nearly all actives have a fitted effect of over 60% in size
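TGR 20 nM + NADPH 100 uM (dispensed conc.), cpd preinc 15 min RT; start with NADPH (500 uM addition) then DTNB (15 mM addition). Kinetic TNB absorbance, 405 nm filter. Four-parameter Hill fit across titration.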
RE007 growth inh: less growth of the S. pombe RE007 Vpr strain | S. pombe RE007 Vpr strain, BacTiter-Glo ATP luminescence, 24 h | Potency, µM (doses to about 92.2 µM), inactives show at the highest dose activity change, negative = less growth, most hits filed as inhibitors | actives 0.21% (n = 360,000) | AID 651644; active = well fitted falling curve with a large enough effect; inconclusive = small, poorly fitted or top-dose-only effect; inactive = no such curve, though single readings can be large or run the other way; also: potency is read from the fitted curve at half-maximal effect; nearly all actives have a fitted effect of over 50% in size
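Fission yeast strain RE007, carrying one chromosomally integrated HIV-1 vpr copy, was seeded at OD 0.01 in PMG+AL medium with 23 nL pinned compound. After 24 h at 30 °C and 99% humidity, viability was read by BacTiter-Glo luminescence.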
The depositor's hits bear a star; ? = inconclusive; / = no result shown; [ ] = another dose, or the depositor's remark. This is a sample that favours compounds with a hit; in the whole collection about 7.7% have one here. Unless noted, calls follow the shape of the dose curve; as a rule, active = well fitted curve in the direction sought with a large enough effect; inconclusive = small, poorly fitted or top-dose-only effect, or another doubt; inactive = no such curve, though single readings can be large; an effect the other way counts as inactive or inconclusive. % is scaled to controls: 0 for no effect and ±100 for the full control effect.

SMILES	Tb PYK inh	FBPA Giardia inh	HCMV antiviral	FMDV inh	Sm TGR block	RE007 growth inh
CCOC(=O)OCC1OC(c2ccccc2)C=CC1OC(=O)OCC (stereo not given)	/	0%[12.9 µM]	/	/	/	/
CCCn1c(C)cc(/C=C(\C#N)C(=O)OCC(=O)Nc2ccc(OC)c(Cl)c2)c1C	5%	-1%	-11	6%	3%	/
COc1ccc(-n2cnc3sc(-c4ccccc4)cc3c2=O)cc1	4%	1%	-87*	/	11%	11%
CC(CNC(=O)CN1C(=O)COc2ccc(S(=O)(=O)N3CCCCCC3)cc21)c1ccccc1 (stereo not given)	3%	/	-25	1%	-4%	/
O=C(CN1CCN(S(=O)(=O)c2cc(C(F)(F)F)ccc2Cl)CC1)N1CCc2ccccc2C1	4%	/	-28	?	40µM*	-11%
C/C(CCC(C)C)=N\NC(=O)COc1ccccc1-c1ccccc1	-1%	2%	-90*	-10%	-1%	4%
Cc1[nH]c2ccccc2c1/C=N/NC(=O)C1CC1(c1ccccc1)c1ccccc1 (stereo not given)	-2%	-1%	-21	40µM*	-3%	-13%
CCN(c1ccccc1)S(=O)(=O)c1ccc(F)c(C(=O)Nc2ccc(C)cc2)c1	-15%	/	-29	0%	31%	/
O=c1[nH]c(=O)n(Cc2ccccc2)c2c1CCC2	-17%	2%	2	/	-1%	-14%
Cc1ccc(C(C)C)c(OCC(=O)Nc2nc3c(s2)CCCC3)c1	-1%	/	-82*	-3%	7%	/
Cc1cc(C)c(Cn2c3ccccc3c3cnn(CC(=O)NC4CCC(C)CC4)c(=O)c32)c(C)c1 (stereo not given)	2%	/	-3	0%	0%	/
CC(C)(C)c1cc(C(=O)CCN2CCOCC2)cc(C(C)(C)C)c1O	5%	-7%	-77*	-15%	3.5µM*	8%
CCOc1ccc2c(c1)c(=O)c(C(=O)c1ccc(C)cc1)cn2Cc1ccccc1OC	5%	/	?	-25%	2%	/
CCOc1ccc(Nc2oc(-c3ccc(COc4ccc(OC)cc4)o3)nc2C#N)cc1	-5%	/	-81*	-20%	2%	/
CC(=O)N1CC2(CC2)CC1c1ccccc1 (stereo not given)	/	4%	/	/	/	/
CCc1c(-c2ccccc2F)ncn1Cc1cccc(-c2ccccc2)c1	/	/	-71*	?	/	-29%
Cc1ccc(C)c(NC(=O)Cn2nnc(C(=O)Nc3c(C)cccc3C)c2N)c1	-16%	2%	-10	-14%	13%	6%
O=C(NNC1CC(=O)N(c2ccc(F)cc2)C1=O)c1cccnc1 (stereo not given)	4%	1%	-21	3%	7.9µM*	7%
CCOc1ccc(NC(=O)Cn2nnc(C(=O)NCCc3ccccc3)c2N)cc1	0%	/	-37	-15%	1%	/
Cc1ccc(C(=O)C[n+]2cc(Br)cc(Br)c2)cc1[N+](=O)[O-]	-1%	-1%	-32	-17%	32µM*	-18%
COc1ccc2c(C)c(CCC(=O)NCCc3ccccc3OC)c(=O)oc2c1	2%	/	-6	-5%	1%	/
CCOc1ccc(N(CC(=O)NCc2ccco2)S(C)(=O)=O)cc1	5%	8%	46	23%	50µM*	8%
Cc1ccc(CNc2ncnc3onc(-c4ccc(F)cc4)c23)cc1	-1%	/	-15	-23%	-7%	/
Cc1cnc(-n2ncc(C(=O)NCCN3CCOCC3)c2C(C)C)nc1-c1ccc(F)cc1	/	/	/	9%	/	/
COc1ccc(C(=O)CSc2nncn2C)cc1	-7%	-8%	45	20%	-5%	11%
O=C(Nc1ncc(Cc2ccccc2Cl)s1)C1=NCCN1	0%	10%	?	0%	0%	-19%
Cc1ccc2nc(C3CCCCC3)c(Cc3ccccc3C(F)(F)F)n2c1	-1%	/	-70*	-24%	/	-28%

Source: PubChem BioAssay (National Center for Advancing Translational Sciences (NCATS))
